According to PubChem BioAssay AID488890 (Southern Research Specialized Biocontainment Screening …, 2010):
Out of some 320,000 compounds screened, about 1,300 (0.41%) were called active. About 3% were inconclusive and are not listed. How the calls were made is not given here. Only a sample is shown. Measured potencies and affinities stand elsewhere.

Assay: growth inhibition of non-replicating M. tuberculosis (AID 488890);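 further: plate controls were DMSO cells for no effect and high antibiotic wells for full effect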
Details: Mycobacterium tuberculosis non-replicating, at 25 µM, stronger effect = higher value

SMILES	inhibition [%]
Cc1ccc(NC(=O)COC(=O)c2cc(=O)c3ccccc3o2)c(Br)c1	6.59
Cc1cc(/C=C2\SC(=S)NC2=O)c(C)n1C1CC1	43.8
CCN1C(=O)C(=Cc2cc(C)n(C3CC3)c2C)C(=O)N(CC)C1=S	69.5
CCCS(=O)(=O)C/C(N)=N/OC(=O)c1ccc(Cl)cc1	3.52
COc1ccc(NC(=O)CN(C)CC(=O)Nc2ccccc2SC)cc1	-4.75
Cc1ccc(C)c(-c2csc(NC(=O)c3c(C)noc3C)n2)c1	-15
Cc1csc(NC(=O)c2cnccn2)n1	16.7
Cc1onc(-c2ccccc2)c1C(=O)Nc1nc(-c2cc(F)ccc2F)cs1	-10.6
CCOCC(=O)Nc1nc2ccc(OCC)cc2s1	80
O=C(Nc1nc2c(F)cc(F)cc2s1)c1ccco1	36.2
O=C(Nc1nc(-c2cc(F)ccc2F)cs1)C1=COCCO1	22.8
O=C(NNc1nc2c(F)cc(F)cc2s1)c1ccccc1	-1.93
COCC(=O)Nc1nc2ccc(C)cc2s1	49
CC(C)Cc1ccc(CN2CCCC(NC(=O)CCN3CCOCC3)C2)cc1 (configuration not stated)	34.5
CCS(=O)(=O)N1CCC(C(=O)Oc2ccc(C(=O)OC)cc2)CC1	4.94
Cc1ccc2nc(NC(=O)COC(=O)c3ccccn3)sc2c1	76.5
Cc1ccc2nc(NC(=O)c3ccccc3F)sc2c1	2.6
O=C(Nc1nc2ccc(F)cc2s1)Oc1ccccc1	6.26
Cc1cnc(NC(=O)c2ccncc2)s1	-17.1
O=C(Nc1nc2ccc(F)cc2s1)c1cccs1	33.5
CSc1ncccc1C(=O)Nc1ncc(C)s1	13.3
CCc1ccc(C(=O)NNc2cc(Cl)cc(Cl)c2)cc1	67.2
CN(C)c1ccc(NC(=O)CCCCCn2nnc3ccccc3c2=O)cc1	2.13

SMILES	inhibition [%]
O=[N+]([O-])c1cccc(-c2nnc(-c3ccccc3)o2)c1	75.3
O=[N+]([O-])c1cccc(-c2nnc(-c3ccccc3F)o2)c1	35.9
Cc1ccc(C(=O)Nc2ccc(C(=O)N/N=C/c3ccc(C)o3)cc2)cc1	9.26
Cc1cccc(NC(=O)CCNS(=O)(=O)c2ccc(Cl)cc2)c1	-5.22
CCOC(=O)C1(Cc2ccc(OC)cc2)CCN(C(=O)CN2CCOC2=O)CC1	-7.21
CN(C)S(=O)(=O)c1ccc(C(=O)OCCc2ccccc2)cc1	42.9
CN(C)S(=O)(=O)c1ccc(Oc2ccccc2)cc1	27.6
COc1cc(/C=N/Nc2ccc(Cl)c(C(=O)O)c2)ccc1OC(=O)c1ccc(F)cc1	52.6
O=C(NC(NNc1ccc([N+](=O)[O-])cc1)(C(F)(F)F)C(F)(F)F)c1ccc(F)cc1	29.8
CC(C)c1ccc2[nH]c3c(c2c1)CCCC3=O	6.88
Nc1ccc(C(=O)N/N=C2\CCCc3c2[nH]c2ccccc32)cc1	19.8
O=C(N/N=C1\CCCc2c1[nH]c1ccc([N+](=O)[O-])cc21)c1ccncc1	-12.5
O=C(NN=C1CCCCCC1)c1ccncc1	70.4
CC(/C=C/c1ccc2c(c1)OCO2)=N\NC(=O)c1cccc([N+](=O)[O-])c1	68.6
CC1=C(/C=C/C(=O)O)C(C)(C)CCC1	13.1
CC1=C(/C=C/C(C)=C/C=C/C(C)=C/C(=O)O)C(C)(C)CCC1	15.6
C/C(=N\NC(=O)c1cccc([N+](=O)[O-])c1)c1ccncc1	8.18
COc1cc(NC(=O)CN2CCN(c3ccccc3)CC2)c(C)cc1[N+](=O)[O-]	-14
O=C1C(c2ccccc2)=C(N2CC2)c2ccccc21	15.4
Nc1c(C(=O)c2ccccc2)sc2c1c(=O)[nH]c(=O)n2-c1ccccc1	6.25
CCOC(=O)c1nn(-c2ccc(F)cc2)c2nc(Nc3ccccc3)cc(=O)n12	75.5
CCOC(=O)c1nn(-c2cccc(Cl)c2)c2nc(Nc3ccccc3)cc(=O)n12	63.6
Cc1cc(C(=O)N2CCCC(N3CCN(c4ccccc4C)CC3)C2)n(C)n1 (configuration not stated)	8.85

SMILES	inhibition [%]
CCN1CCN(C2CC(=O)NC2=O)CC1 (configuration not stated)	-2.18
Cc1ccc(NC(=O)C2CCN(C(=O)N3CCOc4ccccc43)CC2)cc1	25.7
Oc1ccc2ccccc2c1CN1CCCC1	21.4
Oc1ccc(Br)cc1CN1CCCCCCC1	8.51
O=C(NC1CCCCC1)C1CCCN(S(=O)(=O)c2cccc3cccnc23)C1 (configuration not stated)	-8.57
CCOC(=O)c1cc(=O)c2c([N+](=O)[O-])ccc(OC)c2o1	-14.2
CCOC(=O)c1cc(=O)cc(C(=O)OCC)o1	-3.36
COc1cccc(C(=O)NCC(=O)NCc2cc(=O)n(C)c(=O)n2C)c1OC	-9.9
O=C1CNC(=S)N1C1CCCCCC1	0.27
O=C(CCN1C(=O)S/C(=C/c2ccc(F)cc2)C1=O)Nc1ccc(O)c(C(=O)O)c1	-1.86
O=C(CCN1C(=O)S/C(=C\c2ccc(F)cc2)C1=O)Nc1ccc(O)cc1C(=O)O	24.1
CCCn1c(=O)c2ccccc2n2c(SCc3nnc(-c4ccccc4Br)o3)nnc12	-5.68
COC(=O)c1ccn(-c2nc(-c3ccco3)cc(C(F)(F)F)n2)n1	-17.4
O=C(COc1ccccc1Cl)c1ccc2c(c1)CCCC2	38.7
Cc1cccc(NC(=O)CCc2ccc(C)o2)c1	25.7
Cc1ccc(CCC(=O)Nc2ccc([N+](=O)[O-])cc2Cl)o1	75.5
Cc1ccc(CCC(=O)Nc2ccc(N(C)C)cc2)o1	39.5
Cc1ccc(C)c(NC(=O)CCc2ccc(C)o2)c1	79.3
Cc1ccc(NC(=O)CCc2ccc(C)o2)c(C)c1	68.3
Cc1ccc(CCC(=O)Nc2ccc(Cl)cc2)o1	79.5
Cc1cccn2c(=O)c3cc(S(=O)(=O)c4ccccc4)c(=N)n(Cc4cccnc4)c3nc12	-4.09
Cc1ccc(C(=O)N2CCC(C(=O)Nc3cccc([N+](=O)[O-])c3)CC2)cc1	28.6
Cc1ccccc1NC(=O)Cn1nc(C(=O)O)c2ccccc2c1=O	-3.67

SMILES	inhibition [%]
Cc1ccc(C)c(-n2c(-c3csc(C)c3)n[nH]c2=S)c1	11.6
CCCC(=O)Nc1ccc(C2C(=O)c3ccccc3C2=O)cc1	-4.62
O=C(Nc1ccc(N2CCN(C(=O)c3ccccc3)CC2)cc1)c1ccc2c(c1)OCO2	13.6
CCOC(=O)N1CCC(NS(=O)(=O)c2cc3c(cc2C)NC(=O)CO3)CC1	8.95
CCOC(=O)N1CCC(NC(=O)CN(C)S(=O)(=O)c2cc3c(cc2Cl)NC(=O)CO3)CC1	31.8
Oc1ccccc1N=Cc1ccc[nH]1	72.2
O=C1NCC(O)=C1C=NCCO	-6.04
CCOc1ccc(NC(=O)CSc2nc(-c3cccs3)cc(C(F)(F)F)n2)c([N+](=O)[O-])c1	7.92
CCN(CC)C(=O)CSc1nc2c(c(-c3cccnc3)c1C#N)CCCC2	24
CN(c1ccccc1)S(=O)(=O)c1ccc(C(=O)OCC(=O)NCc2ccco2)cc1	18.2
O=C(N/N=C/c1ccc([N+](=O)[O-])cc1)c1cc2ccccc2o1	6.74
Cc1cc(C(=O)N/N=C/c2ccc([N+](=O)[O-])cc2)c(C)o1	-13.2
Nc1nonc1C(=O)N/N=C/c1ccc(-c2cccc([N+](=O)[O-])c2)o1	-4.42
O=C(N/N=C/c1cccc([N+](=O)[O-])c1)c1cc2ccccc2o1	21.7
Cc1ccc(/C=N/NC(=O)c2cc(C)oc2C)o1	3.1
O=C(N/N=C/c1ccc([N+](=O)[O-])cc1)c1ccc(NS(=O)(=O)c2cccs2)cc1	17.2
O=C(N/N=C/c1ccc([N+](=O)[O-])o1)c1ccccc1NS(=O)(=O)c1cccs1	48
Nc1nonc1C(=O)N/N=C/c1ccc(Br)o1	-9.49
O=S(=O)(Nc1nc2ccccc2nc1Cl)c1ccc2ccccc2c1	47.8
Cc1ccc(NC(=O)COC(=O)C2CCN(c3ccc(C(F)(F)F)cn3)CC2)cc1C	14.8
N#Cc1nc(N2CCCCC2)nc(N2CCOCC2)n1	13.1
C=CCn1c(CNC(=O)c2ccco2)nnc1SCC(=O)c1ccccc1	12.6
CCCn1c(=O)c(C(=O)NNS(=O)(=O)c2ccc(Cl)cc2)c(O)c2ccccc21	30.4

SMILES	inhibition [%]
COc1cc(/C=N\Nc2nncn2N)ccc1OC(C)=O	8.91
COc1ccc(S(=O)(=O)NC(CC(=O)NCCc2ccc(OC)c(OC)c2)c2ccco2)cc1 (configuration not stated)	-6.87
COCCSc1ccccc1C(=O)N1CCC(Cc2ccccc2)CC1	12.1
O=C(N/N=C/c1ccncc1)c1sc2ccccc2c1Cl	67.1
O=C(N/N=C/c1ccc([N+](=O)[O-])o1)c1ccc(O)cc1	76.5
CCN(CC)C(=O)Cn1cc(S(=O)(=O)CC(=O)Nc2ccc(F)cc2)c2ccccc21	-1.96
C/C(=N\NC(=O)c1ccccc1O)c1c(O)cc(C)oc1=O	76.5
CCc1ccc(OCC(=O)N/N=C(\C)c2ccc(O)cc2O)cc1	69
C/C(=N\Nc1ccccc1)c1c(O)cc(C)oc1=O	54.3
C/C(=N\NC(=O)c1ccccc1[N+](=O)[O-])c1c(O)cc(C)oc1=O	11.3
CCCCCC(=O)c1ccc(O)cc1O	44.3
CCc1ccccc1N/N=C(/C)c1c(O)cc(C)oc1=O	19.8
CCCCCCCCC(=O)N/N=C(\C)c1ccco1	-9.44
C/C(=N\NC(=O)c1cccnc1)c1c(O)cc(C)oc1=O	-4.46
C/C(=C\c1ccccc1)CN1CCC(C(=O)N2CCCC(C)C2)CC1 (configuration not stated)	22.3
COc1ccc(S(=O)(=O)N(C)C[C@H]2Oc3ccc(NS(=O)(=O)c4cn(C)cn4)cc3C(=O)N([C@H](C)CO)C[C@@H]2C)cc1	-5.84
O=C(CCc1nnc2ccc(NCc3ccco3)nn12)N1CCN(c2ccccc2F)CC1	28.5
O=C(COc1ccccc1)Nc1ccc(Cl)cc1Cl	72.1
Cn1cnc2cc(NS(=O)(=O)c3ccc(Br)cc3)ccc21	-3.25
O=C(CCC(=O)c1ccc(F)cc1)OCc1nnc(-c2ccc([N+](=O)[O-])cc2)o1	37
